Measurements as given in PubChem BioAssay (NCATS).
Values joined by “and” are separate entries in the source; they are usually repeats but may differ in a detail not shown here. Equal entries are not always repeated. Inconclusive results are not listed. Where a call stands in place of a potency, no number is given. Active and inactive are the calls of the source. Calls come from the whole dose curve.

What was measured:
[1] = Cytotoxicity counterscreen for inhibitors of SARS-CoV-2 cell entry (AID 1645845); note: nearly all actives have a fitted effect of over 50% in size
Summary of the method: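 After a 15 min room-temperature ATPLite 1step step, luminescence reflected ATP remaining in HEK293-ACE2 cells exposed to compound for 1 h plus 48 h at 37 C, with percent activity set by cell and no-cell controls.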

[2] = Primary qHTS to identify inhibitors of SARS-CoV-2 cell entry (AID 1645846); conditions: activity change, negative = inhibition: at 57.1 µM (top of the series) unless noted; note: nearly all actives have a fitted effect of over 45% in size
Summary of the method: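 HEK293 cells stably expressing human ACE2, pre-treated 1 h with compound, then infected with MLV particles pseudotyped with Wuhan-Hu-1 spike (C-terminal 19-aa truncation). Luciferase luminescence after 48 h at 37 °C, normalised to spike PP and bald PP.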

SMILES	Potency [1]	Potency [2]	activity change, negative = inhibition [2]
CCc1c(C)[nH]c2c1C(=O)C(CN1CCOCC1)CC2 (configuration not stated)	inactive	inactive	–
Cc1cc2c(cc1C1(c3ccc(C(=O)O)cn3)CC1)C(C)(C)CCC2(C)C	inactive	inactive	–
CCN(CC)CCn1c(=O)c(Cc2ccc(OC)cc2)nc2ccccc21	inactive	–	-28.6%
CN(C)c1ccc(C2Nc3ccc4ccccc4c3C3=C2C(=O)CC(C)(C)C3)cc1Br (configuration not stated)	inactive	–	-8.04%
Cc1ccnc(NS(=O)(=O)c2ccc(NC(=O)Nc3ccc(S(=O)(=O)Nc4nccc(C)n4)cc3)cc2)n1	inactive	–	-16.3%
NCCS	inactive	inactive	–
CC(C)(C)c1nnc(NS(=O)(=O)c2ccccc2)s1	inactive	inactive	–
CC(C)(C)C(=O)Oc1ccc2c(c1)nc(NC(=O)c1cccc([N+](=O)[O-])c1)n2CCCO	inactive	–	-6.43%
CC(=O)N[C@@H](Cc1ccc(O)cc1)C(=O)O	inactive	inactive	–
COc1ccccc1O	inactive	inactive	–
CC(C)c1ccc2c(c1)c(SC(C)(C)C)c(CC(C)(C)C(=O)O)n2Cc1ccc(Cl)cc1	inactive	inactive	–
CNCc1ccc(-c2[nH]c3cc(F)cc4c3c2CCNC4=O)cc1	inactive	–	-28.3%
CS(=O)(=O)c1ccc(C(=O)Nc2ccc(Cl)c(-c3ccccn3)c2)c(Cl)c1	inactive	–	-12.8% and -5.84%
CC[C@H](Nc1ncnc2nc[nH]c12)c1nc2cccc(F)c2c(=O)n1-c1ccccc1	inactive	–	-11%
COCC1(CO)C(=O)C2CCN1CC2 (configuration not stated)	inactive	–	-14.4%
CC(=O)OCCN1C(=O)c2c(C)nc3ccc(S(=O)(=O)N4CCOCC4)cc3c2C1=O	inactive	–	2.17%
